Data: PubChem BioAssay (NCI)
Compounds without any hit were thinned out: in the full panel of roughly 83,000, 20% have a hit.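 How to read the values: 0–100, growth inhibition (40 = 60% inhibited); 0, no net growth; -100 to 0, cell death (-40 = 40% of starting cells died; -100 = all dead).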 A number with no mark means an inactive call. Calls of active or inactive are those of the source.

test system: U251 CNS; assay: NCI-60 one-dose screen, 48 h (100 = growth as untreated, 0 = no growth, -100 = all killed); details: 10 µM
Method: Growth inhibition of the U251 human tumor cell line is measured as a screen for anti-cancer activity. Cells are grown in 96 well plates and exposed to the test compound for 48 hours. Compounds are tested at a single concentration, which is 10^-5 M for most compounds. The reported endpoint is percent growth (GI% or GIPRCNT), where numbers from 0 - 100% represent growth inhibition, and numbers from -100% - 0 represent cell death. For example, a value of 40 represents 60% growth inhibition. A value of 0 means no net growth occurred over the course of the experiment. A value of -40 indicates 40% of cells at the beginning of the experiment died by the end of the experiment. A value of -100 means all cells are dead at the end of the experiment.
NCI-60 Human Tumor Cell Lines Screen was performed using the standard one-dose NCI protocol, which is described in more detail at https://dtp.cancer.gov/discovery_development/nci-60/default.htm.
Compounds with GIPRCNT values below 10 were considered active. Activity score was based on GIPRCNT using the following formula: […]
Score is 0 for GIPRCNT values of 100 or above, 50 for GIPRCNT values of 0, and 100 for GIPRCNT values of -100.

Row | Compound | growth
1 | COc1ccc2[nH]cc(-c3nc(N)nnc3-c3cn(C)c4ncc(Br)cc34)c2c1 | 5.39% (active)
2 | Cn1cc(-c2nnc(N)nc2-c2c[nH]c3ccc(F)cc23)c2cc(Br)cnc21 | 57.1%
3 | CCOC(=O)C1=C(N)N(c2ccc(C)cc2)C2=C(C(=O)CC(C)(C)C2)C1c1ccccc1Br (stereo not given) | 80.7%
4 | CCOc1ccc(/C=N/NC(=O)Cn2nc(Cc3ccc(OC)cc3)c3onc(C)c3c2=O)cc1 | 4.53% (active)
5 | O=C(Nc1ccc(Oc2ncnc3scc(Nc4n[nH]c(=S)s4)c23)cc1)C1(C(=O)Nc2cccc(C(F)(F)F)c2)CC1 | 110%
6 | COc1ccc(Cc2nn(CC(=O)N/N=C/c3ccc([N+](=O)[O-])cc3)c(=O)c3c(C)noc23)cc1 | 24.4%
7 | COc1ccc(Cn2cc(C#N)c(N)c2C(C)=O)c(OC)c1 | 105%
8 | COc1ccc(-n2c(SCC(=O)NNS(=O)(=O)c3ccccc3)nc3ccc(Cl)cc3c2=O)cc1 | 101%
9 | COc1ccc(C2OC[C@@]3(C)C4CC[C@]5(C)C(CC=C6C7CC(C)(C)CC[C@]7(C(=O)O)CC[C@]65C)[C@@]4(C)C[C@@H](O)[C@@H]3O2)cc1 (stereo not given in full) | 50.7%
10 | O=C(CN1CCN(c2ncnc3c2cnn3-c2ccccc2)CC1)Nc1ccc(Br)cc1 | 76.2%
11 | O=C1NC2C=CC=CC2/C1=C1/SC(=S)N(C2CC(=O)N(c3ccc(Br)cc3)C2=O)C1=O (stereo not given) | 91.4%
12 | COc1cc(Nc2nc(O)c(/C=C3\C=Nc4ccccc43)s2)cc(OC)c1OC | -79.8% (active)
13 | CCOC(=O)c1ccc(NC(=O)CSC(CC(=O)c2sc(Nc3ccccn3)nc2C)c2ccccc2F)cc1 (stereo not given) | -70.4% (active)
14 | O=[N+]([O-])c1cccc(-c2nnc3c(/C=C/c4ccccc4O)nc4ccccc4n23)c1 | 76.7%
15 | CC1(C)CC[C@]2(C(=O)O)CC[C@]3(C)C(=CCC4[C@@]5(C)C[C@@H](O)[C@@H]6OC(c7cccc(F)c7)OC[C@@]6(C)C5CC[C@]43C)C2C1 (stereo not given in full) | 11.6%
16 | C#C[C@]1(O)CC[C@H]2[C@@H]3CC=C4c5sc(Nc6ccc(C(F)(F)F)cn6)nc5CC[C@]4(C)[C@H]3CC[C@@]21C | -82.9% (active)
17 | O=C(CSc1nc2ccccc2c(=O)n1-c1ccc(Cl)cc1)Nc1ccc(-c2nc3ccccc3[nH]2)cc1 | -61.4% (active)
18 | CC1[C@H]2[C@H](C[C@H]3[C@@H]4CC=C5c6sc(Nc7cccc(Cl)n7)nc6CC[C@]5(C)[C@H]4CC[C@@]32C)O[C@]12CC[C@@H](C)CO2 (stereo not given in full) | 92.2%
19 | Cc1ccc(COc2ccc(NC(=O)Nc3ccc(Cl)c(C(F)(F)F)c3)cc2)cc1 | 69.8%
20 | COc1ccc(C2c3sc4ccc(C)cc4c3Oc3nc[nH]c(=O)c32)cc1 (stereo not given) | 73.5%

Row | Compound | growth
21 | COc1ccc(NCc2cn(-c3ccc(C(=O)O)cc3)nc2-c2ccc(F)cc2)cc1C(F)(F)F | 29.5%
22 | COC(=O)CNC(=O)COc1c(OC)c(OC)cc2oc(-c3cccc(C(=O)Nc4ccc(Cl)cc4)c3)cc(=O)c12 | 11.7%
23 | COc1ccc(C(=O)COc2ccc(NC(=O)Nc3ccccc3)cc2)cc1 | 86.5%
24 | C#C[C@]1(O)CC[C@H]2[C@@H]3CC=C4c5sc(Nc6ccc(N(C)C)cc6)nc5CC[C@]4(C)[C@H]3CC[C@@]21C | -75% (active)
25 | O=C(c1ccccc1)c1ccc2nc(-c3ccccc3Br)[nH]c2c1 | -94.7% (active)
26 | O=C1NC(=S)S/C1=C\c1cn(-c2ccccc2)nc1-c1ccc([N+](=O)[O-])cc1 | 9.35% (active)
27 | Cc1ccc(S(=O)(=O)N2CCN(S(=O)(=O)c3oc(-c4ccccc4)nc3C#N)CC2)cc1 | 84.4%
28 | Cn1cc(-c2nc(N)nnc2-c2c[nH]c3ccccc23)c2cc(Br)cnc21 | 8.89% (active)
29 | COc1cc(C2CC(c3ccc(Oc4ccc(Cl)cc4)cc3)=NN2c2nc(-c3ccc(Cl)cc3)c(C#N)c(N3CCOCC3)n2)cc(OC)c1OC (stereo not given) | 102%
30 | C#CCOc1cc(N(CC)CC)ccc1C(C(=O)NC(C)(C)C)N(C(=O)C1CCc2cc(F)ccc2O1)c1ccc(F)cc1F (stereo not given) | 27.1%
31 | Cc1ccc2c(c1)C(=O)/C(=C/c1ccc([N+](=O)[O-])cc1)S2 | 77.8%
32 | Cn1cc(-c2cc(N)n3nc(-c4cn(C)c5ccccc45)cc3n2)c2cc(F)ccc21 | -77% (active)
33 | Cn1cc(/C=C(/SS/C(=C/c2cn(C)c3cccc(C(=O)O)c23)C(=O)O)C(=O)O)c2c(C(=O)O)cccc21 | 99.6%
34 | O=C(c1ccc(Cl)cc1)C(c1c[nH]c2ccccc12)c1c[nH]c2ccccc12 | -89.1% (active)
35 | O=C(Nc1ccc(OCc2ccc(F)cc2)cc1)Nc1ccc(Cl)c(C(F)(F)F)c1 | 10.3%
36 | O=C(Nc1ccc(OCc2ccc(Cl)cc2)cc1)Nc1ccc(Cl)c(C(F)(F)F)c1 | 6.47% (active)
37 | O=C1S/C(=C\c2ccc([N+](=O)[O-])cc2)C(=O)N1CCN1CCCCC1 | 102%
38 | COc1cccc(C(=O)CSc2nc(-c3ccc(OCc4ccccc4)c(OC)c3)c(C#N)c(=O)[nH]2)c1 | 79.2%
39 | Cc1cc(N=C2NC(=O)/C(=C/c3cc(C(C)(C)C)c(O)c(C(C)(C)C)c3)S2)n[nH]1 | 6.8% (active)
40 | Fc1ccc(-c2csc(Nc3cccc(Nc4nc(-c5ccc(F)cc5)cs4)c3)n2)cc1 | 62.7%
